According to PubChem BioAssay AID504444 (National Center for Advancing Translational Sciences (NCATS), 2011):
Hit rate of the full screen: of about 360,000 compounds, about 7,500 (2.1%) were called active. About 20% were inconclusive and are not listed. What follows is part of a selection rich in actives, with near analogues and random picks from the rest. A number with no mark means an inactive call. Calls follow the shape of the dose curve; as a rule, active = well fitted inhibition curve with a large enough effect; inconclusive = small, poorly fitted or top-dose-only effect, or effect the other way; inactive = flat fitted curve, though single readings scatter.

Experiment: Nrf2 qHTS screen for inhibitors; also: nearly all actives have a fitted effect of over 60% in size
Settings: A549 ARE-Fluc reporter, luciferase luminescence, 18-24 h; series mostly up to 46 µM; activity change, negative = inhibition: at the top concentration
Summary of the method: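 Two sequential reads on A549 ARE_Fluc cells exposed to compound for 18-24 h: a CellTiter-Fluor fluorescence read for viability, then a luciferase luminescence read for Nrf2/ARE activity.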
% is scaled to controls: 0 for no effect and ±100 for the full control effect; potency is read from the fitted curve at half-maximal effect.

Question: For `Cc1cc(=O)[nH]c(SCc2cccc(F)c2)n1`, which “activity change, negative = inhibition” value is on record?
Answer: 9.11%

Question: With `CC1CCCCN1CC(=O)N1CCCc2c1c(=O)oc1ccc(OCc3ccccc3)cc21` (stereo unspecified) as the compound, how does the “activity change, negative = inhibition” value read?
Answer: -15.1%

Question: Which “activity change, negative = inhibition” value does the source give for `COc1cccc(-c2ccc(C#N)c(SCC(=O)NCCc3ccc(Cl)cc3)n2)c1` here?
Answer: -20.6%

Question: For `Cc1cc(N2CCCC2)ccc1NC(=O)COc1ccc(Cl)cc1`, which “activity change, negative = inhibition” value is on record?
Answer: -11.4%

Question: With `CN1C(c2ccc(F)cc2)=CS/C1=C(/C#N)c1nnc2n1-c1ccccc1SC2` as the compound, how does the “activity change, negative = inhibition” value read?
Answer: -26.9%

Question: Which “activity change, negative = inhibition” value does the source give for `Cc1ccc(-c2nc(=N)sn2Cc2ccccc2)cc1` here?
Answer: 21.2%

Question: For `CCN1CCc2nc3sc(C(=O)Nc4ccccc4OC(F)(F)F)c(N)c3cc2C1`, which “activity change, negative = inhibition” value is on record?
Answer: 4.26%

Question: With `c1ccc(C(=NNc2nc3ccccc3s2)c2ccccn2)cc1` as the compound, how does the Potency read?
Answer: 9.2 µM (active)

Question: With `CCS(=O)(=O)N1CCCC(C(=O)NCc2ccc(C)cc2)C1` (stereo unspecified) as the compound, how does the “activity change, negative = inhibition” value read?
Answer: -11%

Question: With `Cc1cccc(NS(=O)(=O)c2ccc([N+](=O)[O-])cc2)n1` as the compound, how does the “activity change, negative = inhibition” value read?
Answer: -10.5%

Question: With `Cc1cccc(C(=O)N2c3nc(-c4ccco4)nn3C3(CCCCC3)[C@@H]3CCCC[C@@H]32)c1` as the compound, how does the “activity change, negative = inhibition” value read?
Answer: -10.5%

Question: With `O=C(Nc1ccn(Cc2ccccc2F)n1)c1ccc(COc2ccc(Cl)cc2Cl)o1` as the compound, how does the Potency read?
Answer: 25.9 µM (active)

Question: For `S=C(Nc1cccc(Cl)c1)Nc1ccc2c(c1)OCCO2`, which “activity change, negative = inhibition” value is on record?
Answer: 2.75%

Question: Which “activity change, negative = inhibition” value does the source give for `COc1ccc(S(=O)(=O)N2CCCCC2)cc1NC(=O)COc1ccccc1` here?
Answer: -5.84%

Question: For `COc1ccc(OC)c(NC(=O)CSc2nc3ccccc3nc2N2CCCCC2)c1`, which “activity change, negative = inhibition” value is on record?
Answer: -8.4%

Question: With `CN(C)C(CNC(=O)c1cc2ccccc2o1)c1ccccc1` (stereo unspecified) as the compound, how does the “activity change, negative = inhibition” value read?
Answer: 9.12%

Question: With `NC(=O)c1ccc(NC(=O)COC(=O)c2c3c(nc4ccccc24)/C(=C\c2ccc4c(c2)OCO4)CCC3)cc1` as the compound, how does the Potency read?
Answer: 14.6 µM (active)

Question: With `COc1ccc(-c2cc(C(F)(F)F)n3nc(-c4ccccc4)cc3n2)cc1OC` as the compound, how does the “activity change, negative = inhibition” value read?
Answer: -2.55%

Question: For `O=C1c2ccccc2[C@@H]2C[C@@H](O)[C@H](Nc3ccccc3Cl)CCN12`, which “activity change, negative = inhibition” value is on record?
Answer: -2.43%

Question: For `Cc1ccc(CNC(=O)c2c(-c3ccccc3)noc2C)cc1`, which “activity change, negative = inhibition” value is on record?
Answer: -5.27%

Question: Which “activity change, negative = inhibition” value does the source give for `Cc1ccccc1C(=O)Nc1cc(C)c(O)c(-c2nc3ccccc3o2)c1` here?
Answer: 6.96%

Question: For `Cc1ccc(C)c(S(=O)(=O)N2CCN(C(=O)Nc3ccccc3)CC2)c1`, which “activity change, negative = inhibition” value is on record?
Answer: -16.1%

Question: With `CC(=O)Nc1ccc(S(=O)(=O)Nc2nc(-c3ccc(C(C)(C)C)cc3)cs2)cc1` as the compound, how does the “activity change, negative = inhibition” value read?
Answer: 12.6%

Question: For `O=C(NNS(=O)(=O)c1ccc(F)cc1)c1ccc([N+](=O)[O-])cc1Cl`, which “activity change, negative = inhibition” value is on record?
Answer: 5.13%

Question: For `CC(=O)Nc1ccc(-c2csc(NC(=O)Nc3ccccc3)n2)cc1`, which Potency is on record?
Answer: 16.4 µM (active)

Question: With `COc1ccc(CCNC(=O)c2nnc(CS(=O)(=O)c3ccccc3)o2)cc1OC` as the compound, how does the “activity change, negative = inhibition” value read?
Answer: 1.63%
